# Source: PubChem BioAssay (NCATS)
# Inconclusive results are not listed. Where a call stands in place of a potency, no number is given. The source made the active and inactive calls. Calls come from the whole dose curve; as a rule, active = well fitted curve in the direction sought with a large enough effect; inconclusive = small, poorly fitted or top-dose-only effect, or another doubt; inactive = no such curve, though single readings can be large; an effect the other way counts as inactive or inconclusive.
# Tests used:
# [1] = molecular target: Aldehyde dehydrogenase, mitochondrial (Homo sapiens) (UniProt P05091); experiment: qHTS for Inhibitors of the Aldehyde Dehydrogenase Family (ALDH2) Primary screen (AID 2061308); note: nearly all actives have a fitted effect of over 55% in size
# [2] = molecular target: Retinaldehyde dehydrogenase 3 (Homo sapiens) (UniProt P47895); experiment: qHTS for Inhibitors of the Aldehyde Dehydrogenase Family (ALDH1A3) Primary screen (AID 2061315)
Structure (SMILES),Potency [1],Potency [2]
O=C(Nc1ccc(Cl)c(Cl)c1)Nc1nnc(N2CCNCC2)s1,inactive,inactive
Cc1cnccc1-c1nc(Nc2ccc(F)c(F)c2)c2ccccc2n1,inactive,inactive
O=C(Nc1ccc(Br)c(Br)c1)Nc1cccc(-c2ccncc2)n1,inactive,inactive
Cc1ccccc1NC(=O)CN1C(=O)N/C(=C\c2cccn2-c2cccc(C(=O)O)c2)C1=O,inactive,inactive
C[C@H]1CC[C@@]2(OC1)O[C@H]1CC3C4CC[C@H]5C[C@@H](O)CC[C@]5(C)C4=CC(=O)[C@]3(C)[C@H]1[C@@H]2C (stereo not given in full),inactive,inactive
Fc1ccc(-c2c(P(=S)(c3ccccc3)c3ccccc3)n3ccccc3[n+]2C/C=C/c2ccccc2)cc1,inactive,inactive
CC(=O)Nc1sc2c(c1-c1ccccc1F)CCNC2,inactive,inactive
NC(=O)C1CCN(c2nccc(-c3ccc(Br)cc3)n2)CC1,inactive,inactive
CNc1nc(C#N)c(-c2cccc3ccccc23)o1,inactive,inactive
COC(=O)c1cccc(-c2noc(-c3ccccc3F)n2)c1,inactive,inactive
COc1ccccc1OC1=NS(=O)(=O)c2ccccc21,inactive,inactive
COc1cc2c(NC3CCN(C(C)C)CC3)nc(N3CCC(F)(F)CC3)nc2cc1OCCCN1CCCC1,inactive,inactive
O=C(Nc1ccc(Cl)c(Cl)c1)Nc1nnc(-c2ccncc2)s1,inactive,inactive
Cc1ccc(OCCn2c(CCNC(=O)c3cccc(C)c3)nc3ccccc32)cc1,inactive,inactive
O=C(CSc1nnc(-c2cccc([S+](=O)([O-])N3CCCC3)c2)n1-c1ccccc1)Nc1ccc2c(c1)OCCO2,inactive,inactive
